Growth data for six molecules are collected here from PubChem BioAssay (NCI).

The panel holds about 83,000 compounds, 20% with a hit somewhere; the sample as a whole holds those more often.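 Results are percent growth after 48 hours of single-concentration exposure. 100 means growth as in untreated cells, lower positive values show inhibition; negative values down to -100 show cell death.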 Calls of active or inactive are those of the source. How the source made its calls: active means growth percent below 10; inactive means the rest.

Some test systems named below: SK-MEL-2 melanoma; EKVX NSCLC; SN12C renal; UO-31 renal; TK-10 renal; ACHN renal; CAKI-1 renal; A498 renal; CCRF-CEM leukemia; MOLT-4 leukemia; SR leukemia; RPMI-8226 leukemia; OVCAR-8 ovarian; OVCAR-5 ovarian; OVCAR-4 ovarian; SK-OV-3 ovarian; IGROV1 ovarian; OVCAR-3 ovarian; HS 578T breast; NCI/ADR-RES ovarian.
What all share (assay): NCI-60 one-dose screen, 48 h (100 = growth as untreated, 0 = no growth, -100 = all killed)
Common to all, as to conditions: 10 µM unless noted

`CC(=O)c1c2c(c3ccc4c5ccccc5ccc4n13)C(=O)c1ccccc1C2=O`: the growth with SK-MEL-2 melanoma was 93.3% (inactive); in the assay with EKVX NSCLC, 77% (inactive); with SN12C renal, 89.9% (inactive); in the assay with UO-31 renal, 59.3% (inactive); in the assay on TK-10 renal it was 118% (inactive); in the assay with ACHN renal it was 75.6% (inactive). Moreover, the growth was 85.6% (inactive) with CAKI-1 renal; 189% (inactive) in the assay on A498 renal; 99.9% (inactive) in the assay on CCRF-CEM leukemia; 90.6% (inactive) in the assay with MOLT-4 leukemia; 77.4% (inactive) in the assay with SR leukemia; 101% (inactive) in the assay with RPMI-8226 leukemia. The growth with OVCAR-8 ovarian was 89.2% (inactive); in the assay on OVCAR-5 ovarian, 115% (inactive); with OVCAR-4 ovarian it was 85.4% (inactive); in the assay with SK-OV-3 ovarian, 97.1% (inactive); with IGROV1 ovarian, 84.5% (inactive); in the assay with OVCAR-3 ovarian it was 108% (inactive). Further, the growth was 82.2% (inactive) in the assay with HS 578T breast and 96.3% (inactive) in the assay on NCI/ADR-RES ovarian.
Consider `Nc1nn2c(-c3cc4cc(Br)ccc4oc3=O)ccnc2c1N=Nc1ccc(S(N)(=O)=O)cc1`, for which the growth in the assay on SK-MEL-2 melanoma was 94.6% (inactive); with EKVX NSCLC, 91.9% (inactive); in the assay with SN12C renal it was 74% (inactive); with UO-31 renal, 76.6% (inactive); in the assay on TK-10 renal it was 114% (inactive); in the assay with ACHN renal, 95.7% (inactive). In addition, the growth was 81% (inactive) in the assay with CAKI-1 renal; 149% (inactive) in the assay on A498 renal; 82.3% (inactive) with CCRF-CEM leukemia; 89.9% (inactive) in the assay with MOLT-4 leukemia; 74.4% (inactive) in the assay on SR leukemia; 109% (inactive) in the assay with RPMI-8226 leukemia. Moreover, the growth was 79% (inactive) in the assay with OVCAR-8 ovarian; 112% (inactive) in the assay on OVCAR-5 ovarian; 100% (inactive) in the assay on OVCAR-4 ovarian; 58.9% (inactive) in the assay on SK-OV-3 ovarian; 93.1% (inactive) with IGROV1 ovarian; 103% (inactive) in the assay with OVCAR-3 ovarian. In addition, the growth is 102% (inactive) in the assay on HS 578T breast and 103% (inactive) in the assay with NCI/ADR-RES ovarian.
Regarding `Oc1ccc(F)c(Nc2nc(SCCN3CCOCC3)nc3c2cnn3CC(Cl)c2ccc(Br)cc2)c1` (stereo not given), the growth in the assay with SK-MEL-2 melanoma was 33.5% (inactive); with EKVX NSCLC it was 30% (inactive); with SN12C renal it was 32.3% (inactive); in the assay on UO-31 renal, 16.9% (inactive); in the assay on TK-10 renal it was 68.6% (inactive); with ACHN renal, 16.5% (inactive). The growth is 24% (inactive) with CAKI-1 renal; 63.1% (inactive) in the assay with A498 renal; -3.71% (active) with CCRF-CEM leukemia; 6.17% (active) in the assay with MOLT-4 leukemia; -2.59% (active) in the assay on SR leukemia; 1.15% (active) in the assay with RPMI-8226 leukemia. In addition, the growth in the assay with OVCAR-8 ovarian is 20.2% (inactive); with OVCAR-5 ovarian, 40.5% (inactive); in the assay on OVCAR-4 ovarian, 31.9% (inactive); in the assay on SK-OV-3 ovarian it was 64.2% (inactive); with IGROV1 ovarian, 12.5% (inactive); with OVCAR-3 ovarian, 25.8% (inactive). The figures for the growth with HS 578T breast and in the assay with NCI/ADR-RES ovarian were -23.9% (active) and 16.4% (inactive), respectively.
`O=C(CSc1nc2sc3c(c2c(=O)n1-c1ccc(Cl)cc1)CCCC3)NNC(=O)c1ccc(F)cc1`: the growth with SK-MEL-2 melanoma was 104% (inactive); in the assay on EKVX NSCLC it was 63.3% (inactive); in the assay with SN12C renal, 40.1% (inactive); in the assay with UO-31 renal, 56% (inactive); in the assay on TK-10 renal, 163% (inactive); with ACHN renal it was 85.6% (inactive). For the same molecule, the growth in the assay on CAKI-1 renal was 73.1% (inactive); in the assay on A498 renal, 121% (inactive); in the assay on CCRF-CEM leukemia it was 73.6% (inactive); in the assay with MOLT-4 leukemia it was 81.3% (inactive); in the assay with SR leukemia, 46.3% (inactive); with RPMI-8226 leukemia, 83.2% (inactive). Besides, the growth is 35.4% (inactive) with OVCAR-8 ovarian; 73.8% (inactive) in the assay on OVCAR-5 ovarian; 83.9% (inactive) in the assay with OVCAR-4 ovarian; 90.5% (inactive) with SK-OV-3 ovarian; 63.3% (inactive) with IGROV1 ovarian; 119% (inactive) with OVCAR-3 ovarian. Also, the results for the growth in the assay on HS 578T breast and in the assay with NCI/ADR-RES ovarian were 79.9% (inactive) and 77.6% (inactive), respectively.
As for `O=C(N/N=C/c1c[nH]c2ccccc12)Nc1ccc(F)c(Cl)c1`, the growth was -9.22% (active) in the assay with SK-MEL-2 melanoma; 40.9% (inactive) in the assay with EKVX NSCLC; 42.1% (inactive) in the assay with SN12C renal; 37.1% (inactive) in the assay with UO-31 renal; 80.6% (inactive) in the assay on TK-10 renal; 41.7% (inactive) with ACHN renal. For the same molecule, the growth was 32.1% (inactive) in the assay on CAKI-1 renal; 66.6% (inactive) in the assay on A498 renal; 12.9% (inactive) in the assay with CCRF-CEM leukemia; 10.4% (inactive) in the assay with MOLT-4 leukemia; 19.3% (inactive) in the assay with SR leukemia; 27.5% (inactive) in the assay with RPMI-8226 leukemia. For the same molecule, the growth was 50.2% (inactive) in the assay on OVCAR-8 ovarian; 60.1% (inactive) in the assay on OVCAR-5 ovarian; 52.8% (inactive) in the assay with OVCAR-4 ovarian; 38.6% (inactive) with SK-OV-3 ovarian; 42.7% (inactive) with IGROV1 ovarian; 18.9% (inactive) in the assay with OVCAR-3 ovarian. For the same molecule, the growth is 58.8% (inactive) in the assay with HS 578T breast and 9.47% (active) in the assay with NCI/ADR-RES ovarian.
Take `Cc1ccc(Cl)cc1NC(=O)Nc1nc2ccc([N+](=O)[O-])cc2s1`: the growth with SK-MEL-2 melanoma was -47.1% (active); in the assay on EKVX NSCLC, -0.784% (active); in the assay with SN12C renal, -25.7% (active); in the assay on UO-31 renal, -16.3% (active); in the assay on TK-10 renal, 2.13% (active); with ACHN renal it was -19.8% (active). Also, the growth in the assay with CAKI-1 renal is -26% (active); in the assay with A498 renal, -21.7% (active); in the assay with CCRF-CEM leukemia, 3.14% (active); in the assay with MOLT-4 leukemia, 6.23% (active); with SR leukemia, 1.31% (active); in the assay on RPMI-8226 leukemia, -18.7% (active). Also, the growth in the assay with OVCAR-8 ovarian was 1.61% (active); with OVCAR-5 ovarian it was 2.15% (active); in the assay with OVCAR-4 ovarian, 7.05% (active); in the assay with SK-OV-3 ovarian it was -28.6% (active); in the assay with IGROV1 ovarian it was 8.2% (active); in the assay on OVCAR-3 ovarian, 2.64% (active). Also, the figures for the growth with HS 578T breast and in the assay with NCI/ADR-RES ovarian were -13.9% (active) and -17.1% (active), respectively.
